Compound activity (PubChem BioAssay)
MPTP block = blocks calcium-induced mitochondrial swelling. isolated mouse mitochondria, Ca2+ swelling absorbance, 30 min. inhibition, % at 10 µM. 1.4% of 360,000 active;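 active = inhibition of 50% or more, scaled per plate between neutral and stimulator controls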;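 also: 0% = DMSO wells given calcium and 100% = 1 mM EGTA wells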
dFosB act-1 = mouse delta FosB homodimer activation; P13346; purified delta FosB, TAMRA-CDK5 oligo fluorescence polarization; percent of positive-control signal above neutral wells; activation, % at 25 µM; 0.99% of 340,000 active;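 active = mean activation above about 17%, with every replicate also reaching it, limit read from the data, passing the limit was not always enough; inconclusive = only one of the two conditions met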
Target sequence (P13346 whole entry, looked up): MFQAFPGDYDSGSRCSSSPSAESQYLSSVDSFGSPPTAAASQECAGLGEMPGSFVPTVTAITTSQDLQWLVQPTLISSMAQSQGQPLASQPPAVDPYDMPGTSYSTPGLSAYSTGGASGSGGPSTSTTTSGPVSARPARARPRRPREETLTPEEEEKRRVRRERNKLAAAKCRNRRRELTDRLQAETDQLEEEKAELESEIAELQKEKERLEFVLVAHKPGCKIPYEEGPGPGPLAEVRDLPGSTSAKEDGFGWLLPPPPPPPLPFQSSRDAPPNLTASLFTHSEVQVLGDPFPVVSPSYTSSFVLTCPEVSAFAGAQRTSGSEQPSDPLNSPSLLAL
Platelet DG rel = platelet dense granule release activity | human platelet-rich plasma, SFLLRN dense granule ATP release, luminescence | inhibition, %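 (compounds screened at 7.5 µM in platelet-rich plasma)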 | 0.22% of 300,000 active | AID 1663;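 active = mean replicate score, as percent of positive control, at or above 50; inconclusive = mean below 50 but at least one replicate at or above 50; inactive = mean and every replicate below 50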
HSP90 inh = blocks HSP90-mediated luciferase refolding in reticulocyte lysate; 0.91% of 290,000 active; inhibition, % at 5.6 µM; Rabbit reticulocyte lysate, luciferase refolding luminescence, 3 h; AID 1789;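 active = inhibition above the screen-wide mean plus 3 SD, computed separately per campaign, cut at about 16% in these data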;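 also: 0% = DMSO wells and 100% = 60 µM geldanamycin wells; inhibitors lower the luminescence because luciferase stays unfolded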
HSF-1 act = increases HSF-1 driven luciferase reporter signal. NIH3T3-HGL HSF-1 luciferase reporter, MG132, 8 h; 100% = twice DMSO control signal. activation, % at 9 µM. 1.7% of 300,000 active;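 active = mean replicate activation of at least 50% with a set share of replicates each reaching 50%; inconclusive = only one of those two conditions met; inactive = mean below 50% and too few replicates reaching it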;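 also: 0% = median of the neutral control wells and 100% = twice that signal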
HSF1 inhib = HSF1 inhibition | NIH3T3-HGL HSE-luciferase, MG132-induced, luminescence 8 h; stronger effect = lower value | activity change, negative = inhibition, % at 7.5 µM (by protocol) | 0.77% of 300,000 active | AID 2098;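 active = more than half of replicate wells show activity change below -50%, luminescence cut by over half; inconclusive = some wells, but at most half, below -50%; inactive = no replicate well below -50%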;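 also: luciferase reports HSF-1 transcriptional activity via heat shock element; 0% = median of DMSO wells and -100% = zero luminescence signal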
dFosB act-2 = enhances mouse delta FosB homodimer binding to DNA | shares compounds with dFosB act-1 | purified delta FosB, TAMRA-CDK5 oligo fluorescence polarization; normalised: neutral wells 0, positive control 100 | activation, % at 24.9 µM | 2,400 tested, under 10 active;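 active = highest replicate activation at or above 34% and every replicate reaching that threshold; inconclusive = meets only one of the two criteria; inactive = meets neither criterion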;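 also: higher polarization means more probe DNA bound by delta FosB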
* marks the source's active call; other numbers are inactive results; ? = inconclusive; . = not tested or not shown. Rows were chosen to be rich in hits. Some 4.9% of all compounds tested hit in one or more screens of this group.

SMILES	MPTP block	dFosB act-1	Platelet DG rel	HSP90 inh	HSF-1 act	HSF1 inhib	dFosB act-2
CCC(=O)Nc1ccc(Cl)c(NC(=S)NC(=O)COc2ccc(Cl)cc2)c1	8	55*	-34	3	-10	-13	-1
O=C(Nc1ccc2oc(-c3ccccc3F)nc2c1)c1cncc(Br)c1	1	22*	7	-3	10	-4	1
Cc1ccc(C(=O)N/C(=C\c2cn(C)c3ccccc23)C(=O)NCCCN2CCOCC2)cc1	-2	-9	-12	-4	-1	0	.
COc1ccc(Br)cc1CNC(=O)CCc1nc(-c2ccc(C)cc2)no1	-3	21*	-2	4	16	1	0
O=C(c1ccc(S(=O)(=O)N2CCCCC2)cc1)N1CCCC(C(F)(F)F)C1 (configuration not stated)	-1	-7	-24	.	-2	-5	.
Cc1cccc(N2CC(C(=O)Nc3nccs3)CC2=O)c1C (configuration not stated)	-1	-6	12	-2	12	3	.
c1ccc(Nc2ncnc3sc4c(c23)CCC4)cc1	-1	-9	7	-1	-12	-1	.
COc1ccc(CN2CN(S(=O)(=O)c3cccs3)c3nc4ccccc4nc32)cc1	3	58*	-2	1	32	24	-3
Cc1ccc(OCCCCCCN2CCNCC2)c(Br)c1	0	23*	3	.	6	8	-2
Cc1ccc(C)c(-n2nnnc2SCC(=O)c2ccc3c(c2)NC(=O)CO3)c1	4	68*	1	1	14	1	1
CCc1nn(CC(=O)NCCC2=CCCCC2)c(=O)c2cc3cc(F)ccc3n12	-1	41*	-8	-2	12	1	-6
O=C(Nc1ccc(CN2CCOCC2)cc1)c1ccc(-c2cc(Cl)ccc2Cl)o1	0	26*	4	5	-1	-7	0
Cc1ccc(SCc2nc3ccccc3n2CC(=O)Nc2c(C)cccc2C)cc1	9	32*	2	-1	1	15	0
COc1cc(NC(=O)c2ccco2)c(C(=O)OCC(=O)c2c[nH]c3ccccc23)cc1OC	11	39*	0	0	-36	-35	7
CC(=O)c1cccc(NC(=O)C(OC(=O)c2cccs2)c2ccccc2)c1 (configuration not stated)	2	-1	-11	0	21	-5	.
COc1ccc(NC(=O)C2CCCN(S(=O)(=O)c3ccc4[nH]c(=O)ccc4c3)C2)cc1 (configuration not stated)	-1	17*	2	-2	-5	-3	2
COC(=O)C[C@H]1C=C[C@H](NC(=O)Nc2ccccc2F)[C@@H](CO)O1	0	.	.	.	.	.	.
CCCS(=O)(=O)NC(=O)C1(C)CCCN(C(=O)c2ccc(C#N)cc2)C1 (configuration not stated)	-1	.	.	.	.	.	.
COc1ccc(Br)cc1/C=C/C(=O)NC(=S)Nc1ccc(CN2CCOCC2)cc1	-2	48*	-15	-3	8	-3	2
NS(=O)(=O)c1cccc(NC(=O)c2cc(=O)c3ccccc3o2)c1	1	19*	-3	-5	7	-2	-2
Cc1cc(C)cc(NC(=O)[C@H](NC(=O)[C@@H]2Cc3ccccc3CN2)c2ccccc2)c1	3	47*	1	4	20	14	1
CCN(CC)CCOc1ccc(-c2c(C)c3c(ccc4ccccc43)oc2=O)cc1	-2	.	.	.	.	.	.
CCC(C)Cn1c(C)nc2ccccc21 (configuration not stated)	4	6	7	0	1	-3	.
O=c1c2ccccc2[nH]c(=S)n1Cc1ccc2c(c1)OCO2	0	21*	-2	2	9	7	4
C#CCOCCOCCOCCNc1nc(N2CCN(C(=O)[C@H](CCCCN)n3cc([C@@H](N)C(C)CC)nn3)CC2)nc(N2CCN(C(=O)[C@H](CCCCN)n3cc([C@@H](N)CC(C)C)nn3)CC2)n1 (some centres not stated)	-5	28*	-2	8	5	-3	?
SMILES	MPTP block	dFosB act-1	Platelet DG rel	HSP90 inh	HSF-1 act	HSF1 inhib	dFosB act-2
COc1ccc(N2C(=O)C(CC(=O)Nc3ccc(Cl)cc3)N(NC(=O)c3cccc(F)c3)C2=S)cc1 (configuration not stated)	45	25*	2	1	9	16	-6
O=C(Nc1nc(-c2nc3ccccc3s2)cs1)c1ccco1	1	78*	8	-3	17	13	3
Cc1cc(C(=O)Cn2nc(C(=O)O)c3ccccc3c2=O)c(C)n1C1CC1	-1	4	-2	6	13	2	.
Cc1ccn2cc(CCNC(=O)COc3ccccc3)nc2c1	0	-6	1	-1	-5	-6	.
CCc1ccc(-c2nc(CN3CCCC(C(=O)NCCc4ccc(OC)c(OC)c4)C3)c(C)o2)cc1 (configuration not stated)	6	-13	0	12	3	-5	.
CCOc1ccc(S(=O)(=O)N(C)c2ccc(OCC(=O)N3c4ccc(C)cc4C4CN(C)CCC43)cc2)cc1 (configuration not stated)	-1	34*	0	5	3	-1	3
CCCc1ccc(-c2ccc(-c3noc(-c4ccncc4)n3)cc2)nc1	4	-4	0	0	0	-4	.
CC(=O)Nc1ccc(NC(=O)CSc2nnc(NC(=O)C3CC3)s2)cc1	-1	28*	-8	3	-16	-6	-1
O=C(NNC(=O)c1cc2ccccc2cc1O)Nc1ccc(F)cc1F	12	30*	-7	-2	-4	-1	-10
Cc1cc(N/N=C/c2cccc(Cl)c2)nc(NCc2ccccc2)n1	20	41*	-4	3	10	-6	3
CCOC(=O)Cc1nn[nH]n1	1	-7	-2	0	-6	-4	.
Cc1cccc(N2C(=O)CS/C2=N\NC(=O)c2cccnc2)c1C	0	5	7	-3	15	5	.
O=c1[nH]c2ccccc2[n+]([O-])c1-c1ccccc1	-3	-3	10	-4	10	3	.
COc1cc(NC(=O)C2CCCN(S(=O)(=O)c3ccc4[nH]c(=O)ccc4c3)C2)cc(OC)c1 (configuration not stated)	0	52*	18	-3	11	-8	2
CC(C)Sc1ncnc2[nH]ncc12	0	-1	.	.	.	.	.
COc1ccc(C(=O)N/C(=C/c2ccco2)C(=O)NC2CCS(=O)(=O)C2)cc1 (configuration not stated)	1	0	-1	4	-15	-1	.
N#Cc1ccc(/C=N/NC(=S)Nc2ccc(S(=O)(=O)N3CCOCC3)cc2)cc1	6	-1	5	-4	-14	4	.
Cc1noc(C)c1-c1ccc(C(=O)NCc2cccc(Cl)c2)c2occc12	0	.	.	.	.	.	.
CCOc1cccc2sc(N(CCN(CC)CC)C(=O)c3ccc(S(=O)(=O)N4CCCC4)cc3)nc12	-3	-8	6	0	-5	-9	.
